From PubChem BioAssay AID457 (Sanford-Burnham Center for Chemical Genomics, 2006)
The campaign covered roughly 10,000 compounds. About 20 (0.2%) were called active. No rule for the calls is given here. The list is a sample of the results.

assay: boosters of cytokine-driven VCAM-1 levels – imaging, high-content imaging, pooled HUVEC, TNFa stimulus (AID 457); conditions: TNFa-induced VCAM-1 immunofluorescence imaging;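 compounds tested at 5 µM in the well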;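 as to augmentation: cells exposed to compound for 24 hours before fixing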

augmentation, inactive:
CC(C)Oc1cc2oc(=O)c3c(c2cc1Cl)CCC3
O=C(CSc1nc2ccccc2s1)N1CCN(C(=O)c2ccco2)CC1
CCOc1ccccc1N1CCN(S(=O)(=O)c2cccc3nsnc23)CC1
Cn1c(=O)c2c(nc(NCc3ccccc3)n2CCCc2ccccc2)n(C)c1=O
CCOC(=O)c1[nH]c(CSc2nnc(-c3ccc(OC)cc3)o2)c(C(=O)OCC)c1C
O=C(Nc1cnn(C23CC4CC(CC(C4)C2)C3)c1)c1cnn2c(C(F)(F)F)cc(-c3ccco3)nc12
Cc1noc(C)c1CSc1ccccc1C(=O)N1CCN(c2ccccc2)CC1
CCn1cc(C2=NCC(C)O2)c2ccccc21 (centres undefined)
CCC(=O)N1CCc2cc(Br)cc(S(=O)(=O)C3(C(=O)OC)CC3)c21
COc1ccc(Cl)cc1NC(=O)CCN1CCN(c2ccccc2C)CC1
COC(=O)c1ccc2ncccc2c1
Cc1cccc(C2CC(c3ccccc3)Nc3nc(N)nn32)c1 (centres undefined)
O=C(NCCCN1CCCC1=O)c1cncc(Br)c1
Cc1ccccc1-c1noc(N)c1C#N
COc1ccccc1-c1nnc(SCC(=O)NC2CCCCC2)o1
O=C(CSc1nnnn1-c1ccccc1Cl)Nc1ccc2c(c1)OCCO2
O=C(CCNC(=O)c1ccc(Br)o1)NC1CCCC1
N#Cc1cnn(Cc2ccc(Cl)cc2)c1N
COc1ccc(N2CCN(C(=O)CSc3ccccc3)CC2)cc1
Cc1csc(NC(=O)c2cccc(S(=O)(=O)N3CCCCC3)c2)n1
COCc1[nH]nc2c1C(c1cc(OC)c(O)c(OC)c1)C(C#N)=C(N)O2 (centres undefined)
Cc1cc(NC(=O)CCC(=O)N(c2cccnc2)C(C(=O)NC2CCCC2)c2ccccc2F)no1 (centres undefined)
CN(C)c1ccc(CNn2cnnc2)cc1
O=C(NC1CC2CCC1C2)c1ccc(CN2CCOCC2)cc1 (centres undefined)
CCOc1ccc2nc(NC(=O)CSc3nc4ccccc4c(=O)n3Cc3ccco3)sc2c1
c1ccc(-n2ncc3c(N4CCCCC4)ncnc32)cc1
CCOc1ccccc1C(=O)NCC(=O)OCC(=O)N1C(C)CCCC1C (centres undefined)
Cc1nc2oc3c(NCc4ccccn4)ncnc3c2c2c1COC(C)(C)C2
O=C(c1ccc(NS(=O)(=O)c2cccs2)cc1)N1CCCCC1
COCCNC(=O)c1ccc2c(c1)nc(C)n2-c1cccc(F)c1
O=C(c1ccc(Cl)cc1)N(Cc1cccs1)C1CCS(=O)(=O)C1 (centres undefined)
CN(C(=O)c1c(Cl)nc2sccn12)C1CCCCC1
O=C(COC(=O)C1=COCCO1)Nc1ccccc1Oc1ccccc1
O=C(CN1C(=O)CSC1=O)Nc1ccc(N2CCOCC2)cc1
CCN(CC)CCN1C(=O)C(=O)/C(=C(/O)c2c(C)[nH]c(C(=O)OC)c2C)C1c1ccco1 (centres undefined)
CCNC(=O)N(C)c1nncnc1C(=O)NC
Cc1noc(C)c1S(=O)(=O)N1CCC(C(=O)N2CCN(Cc3ccc4c(c3)OCO4)CC2)CC1
O=C(CSc1nnc(-c2ccncc2)n1-c1ccc(F)cc1)NC(=O)NCc1ccco1
COc1ccc(S(=O)(=O)NC(CC(=O)NCc2ccco2)c2ccco2)cc1 (centres undefined)
COc1ccc2nc(NC(=O)C3CCCN(S(=O)(=O)c4cccc5nsnc45)C3)sc2c1 (centres undefined)
COC(=O)C(CCCCNC(=O)OCc1ccccc1)NC(=O)CN (centres undefined)
CCCCC(CC)Cn1c2nc3ccccc3nc2c2c(=N)oc(C)nc21 (centres undefined)
O=C(CCCN1C(=O)c2ccccc2C1=O)NCc1cccnc1
CCN(CC)S(=O)(=O)c1cccc(-c2nnc(SCC(N)=O)n2CCc2ccccc2)c1
CCc1c(C(=O)Nc2cc(C)ccc2OC)[nH]c(C)c1C(C)=O
COC(=O)c1ccc(-c2nn(C)c(=O)c3ccccc23)cc1
Cc1cc2ncn(S(=O)(=O)c3ccc(S(=O)(=O)N4CCOCC4)cc3)c2cc1C
Cc1ccccc1NC(=O)CN1CCC(NC(=O)Nc2ccccc2)CC1
O=C(Nc1ccc(O)cc1)C1CCCN1S(=O)(=O)c1ccc(F)cc1 (centres undefined)
O=c1c2ccccc2cnn1-c1nc2ccccc2s1
CCc1nnc(NC(=O)CSc2nc3ccccc3s2)s1
Cc1cccc(C(=O)N(C)c2nnc(-c3ccncc3)s2)c1
CCOC(=O)CC1(CC(=O)OCC)NC(=O)c2c(C)sc(C(=O)OCC)c2N1
CCSc1nc(-c2ccc(OC)cc2)ccc1C#N
COC(=O)c1ccccc1NC(=O)c1cc(-c2ccc(OC)c(OC)c2)on1
Cc1cccc(N(CC(=O)Nc2ccc(CC#N)cc2)S(C)(=O)=O)c1
COc1ccc(CN(C(=O)c2oc3ccccc3c2C)C2CCS(=O)(=O)C2)cc1 (centres undefined)
Cn1c(=O)c2ncn(CC(=O)NCCOc3ccc(C(C)(C)C)cc3)c2n(C)c1=O
CSc1nc2ccc(S(=O)(=O)N3CCOCC3)cc2s1
Cn1c(Cc2cccs2)nnc1SCC(=O)N1CCc2ccccc21
O=S(=O)(c1cccc(S(=O)(=O)N2CCC(N3CCCCC3)CC2)c1)N1CCOCC1
Cc1ccccc1CS(=O)(=O)Cc1ccc(C(=O)NCCCN2CCOCC2)o1
COc1cccc(-c2noc(CCC(=O)NC3CCCCC3)n2)c1
CCOC(=O)CSC1=Nc2ccccc2C2=NC(CC(=O)NCc3ccc(OC)cc3)C(=O)N12 (centres undefined)
Cc1cc(NC(=O)C23CCC(C)(c4nc5cc(Cl)c(Cl)cc5nc42)C3(C)C)no1 (centres undefined)
Cc1ccc(/C(O)=C2\C(=O)C(=O)N(CCCN(C)C)C2c2ccccn2)cc1 (centres undefined)
O=C(OCc1ccc2c(c1)OCO2)c1ccc(S(=O)(=O)N2CCCCC2)cc1
CCN(CC)S(=O)(=O)c1ccc(S(=O)(=O)N(Cc2ccccn2)Cc2ccco2)cc1
O=C(COc1ccc(S(=O)(=O)NC2CCCCC2)cc1)NCc1ccccn1
CCCCOc1ccc(N(CC(=O)NC2CCCC2)C(=O)CCC(=O)Nc2ccccn2)cc1
CS(=O)(=O)Nc1ccc(C(=O)NCc2ccco2)cc1
CCN(Cc1nc2cc(OC)c(OC)cc2c(=O)[nH]1)C(=O)c1ccc(S(=O)(=O)N(C)C)cc1
O=C(CP(=O)(c1ccccc1)c1ccccc1)N1CCCCC1
Cc1cnc(C(=O)Nc2ccc(N3CCN(C(=O)OC(C)(C)C)CC3)cc2)cn1 14.8%
COc1cccc(N2CCN(CC(=O)Nc3nnc(-c4ccccc4)s3)CC2)c1
Oc1ccc(N2CCN(C(c3ccncc3)c3nnnn3C3CCCC3)CC2)cc1 (centres undefined)
C1CCC2=NCCCN2CC1
CCOc1ccc(N(CC(=O)Nc2ccc(F)c(F)c2)S(=O)(=O)c2c(C)noc2C)cc1
COc1cc(Cl)c(C)cc1NC(=O)COC(=O)c1cnc(C)cn1
O=C(CC1CCCCC1)NCc1ccccn1
COc1ccccc1CNS(=O)(=O)c1ccc(NC(C)=O)cc1
COc1ccc(S(=O)(=O)NC2CCCCC2)c(C)c1C
Cc1nc2ccc(S(=O)(=O)NCC(=O)N3CCc4ccccc4C3)cc2s1
CCOc1ccccc1Nc1nc2ccccc2[nH]1
Cc1ccc2nc(-c3ccc4c(c3)OCCO4)cc(C(=O)O)c2c1
COc1ccc(C(=O)NCCc2nnc(SCc3nc4ccccc4c(=O)[nH]3)n2C)cc1
Cc1cc(NC(=O)c2cc3ccccc3o2)cc(C)c1OCC(=O)N1CCOCC1
Cc1c(C(=O)OCC(C)C)[nH]c2c1C(=O)CC(c1ccco1)C2 (centres undefined)
CC(NC(=O)c1ccc(F)cc1)C(c1cccs1)N1CCN(C)CC1 (centres undefined)
C=CCN1C(=O)C2(C(C#N)=C(N)Oc3n[nH]c(CCC)c32)c2ccccc21 (centres undefined)
CCOC(=O)c1c(NC(=O)OC)sc(C(=O)N(C)C)c1C
COc1ccc(N(C)C(=O)CCS(=O)(=O)c2cccc3nonc23)cc1
COc1ccc(CCNC(=O)CCN2C(=O)C3CC=CCC3C2=O)cc1OC (centres undefined)
O=C(Nc1ccccc1)c1cnc2n(c1=O)CCS2
C=CCn1cnc2c(NCc3ccccc3)ncnc21
Cc1cc(C)n(S(=O)(=O)c2cc(C(=O)O)c(Cl)cc2Cl)n1
CCOC(=O)C1=C(CN2CCOCC2)NC(=O)NC1c1cc(C)ccc1C (centres undefined)
O=C(O)CC(NC(=O)c1ccccc1NC(=O)c1ccccc1)C(=O)O (centres undefined)
COc1ccc2cc(CN(CCO)C(=O)c3ccc(Br)cc3)c(=O)[nH]c2c1
COc1cc(OC)cc(-c2nnc(SCC(=O)Nc3cc(C)on3)o2)c1
Cc1ccc(C(=O)OCC(=O)Nc2ccc3c(c2)OCO3)o1
Cc1cc2ccccc2c(=O)n1CC(=O)N(C)c1ccc(F)cc1
CC(Oc1ccccc1)C(=O)Nc1ccc(S(=O)(=O)NCC2CCCO2)cc1 (centres undefined)
Cn1c(NC(=O)c2cccc(Cn3cc(Cl)cn3)c2)nc2ccccc21
Cc1cc2c(s1)c1cnn(CC(=O)NCCc3ccccc3)c(=O)c1n2C
COc1ccc2c(c1)CCc1c(C(=O)N3CC4(C)CC3CC(C)(C)C4)noc1-2 (centres undefined)
O=C(Cn1ccc2ccccc2c1=O)NCCC(=O)N1CCN(C(=O)c2ccco2)CC1
CCN(CC)C1CCCCC1NS(=O)(=O)c1ccc(Cl)cc1 (centres undefined)
Cn1c(=O)cc(OCC(=O)N2CCN(c3cccc(C(F)(F)F)c3)CC2)c2ccccc21
